In PubChem BioAssay AID1259343 (VanderVen Lab, College of Veterinary Medicine, Cornell …, 2017) one finds inhibition data, which are given here for 30 molecules.

Structures are written as SMILES. In all, about 6,200 compounds went through this assay and about 2,900 (47%) were called active. The set was probably picked from earlier hits. The list shows a part of the results. Values without a mark were called inactive. Cut-off read from the data, not from the text of the source: active = inhibition above about 50%; inactive = the rest.

A short description of the test: Mycobacterium tuberculosis growth inhibition, primary screen (AID 1259343). Conditions: inhibition: at 10 µM, active compounds read high; outcome: 10 uM.
For the molecule `ClC12CC3CC(C1)CC(c1nnc(-c4ccco4)o1)(C3)C2`, the inhibition (commonly the drop in the measured response relative to a control, in per cent) was 12.4%.
Under `COc1ccc(N=Cc2cc([N+](=O)[O-])ccc2OC(F)F)cc1` stands 79.9% (active); under `COCC(C)NC(=O)CCc1nnc(CCC2CCCCC2)o1` (stereo not given), “inactive”.
In the case of `CCCSc1n[nH]c(=S)s1` it was -46%.
In the case of `O=C(CSCCO)Nc1ccc(Cl)c(Br)c1` it was 93.2% (active); in that of `CCCc1cc(=O)[nH]c(-n2nc(C)cc2NC(=O)CCc2ccc(OC)cc2)n1`, 101% (active); in that of `CC(=O)c1ccc(C(=O)N(C)C(C)c2ccc(Cl)cc2)s1` (stereo not given), 25.1%.
As to `CC(C)(C)c1csc(NC(=O)c2ccc(Cl)s2)n1`, the inhibition was -24%.
Under `Cc1nnc(Sc2cc(=O)oc3ccccc23)s1` stands 99.2% (active); under `COc1ccc(C[C@H](N)C(=O)N[C@@H]2[C@@H](CO)OC(n3cnc4c(N(C)C)ncnc43)[C@@H]2O)cc1` (stereo not given in full), 66.6% (active).
Under `Cc1cccc(/C=C/c2nc(-c3cc(C(=O)O)co3)cs2)c1` stands 42.9%; under `c1ccc2c(c1)CN1CCCC1=N2`, 101% (active); under `Cc1nn(C)c(C)c1CCC(=O)Nc1ccc(C(C)(C)C#N)cc1`, 71% (active).
In the case of `CN(C)C=NC1=NN(c2ccccc2)CC1` it was -0.55%.
Take `C(=Cc1ccccc1)C=NNc1ncnc2ccccc12`: the inhibition was 99.2% (active).
Under `CCC(Sc1ncnc2c1nnn2-c1ccc(F)cc1)C(=O)OC` (stereo not given) stands 42.6%.
In the case of `COc1ccc(C(=O)N2CCCC(C(=O)c3ccc(-c4ccccc4)c(F)c3)C2)o1` (stereo not given) it was “inactive”; in that of `CC1=CC(=NNc2ncc(Cl)cc2Cl)CC(C)(C)C1`, -13.2%; in that of `O=C(Nc1ccc([N+](=O)[O-])cc1)c1ccc(Br)s1`, 91.6% (active).
Under `CC(C)Cc1ccc(C(C)NC(=O)Cn2ccsc2=O)cc1` (stereo not given) stands 92.5% (active); under `COc1ccc(C2NC(=O)NC(C)=C2C(=O)OCc2ccccc2)c(OC)c1` (stereo not given), -11.8%; under `Cc1ccc(CNC(=O)c2c[nH]c3c(c(C)nn3-c3ccccc3)c2=O)cc1`, 49.8%.
As to `Cc1cccc(-c2cccc(CNC(=O)c3ccc(=O)[nH]n3)c2)c1`, the inhibition was 18.8%.
In the case of `Cc1ccc(OCc2nc(CC(=O)N(C)CC3CCCCC3)cs2)cc1` it was 79.4% (active); in that of `O=C1NC(=S)SC1=Cc1cccc(C(F)(F)F)c1`, 14.4%.
In the case of `C#CCN(CC=C)C(=O)c1cc(COc2cccc(C(F)(F)F)c2)on1` it was 26.3%.
Under `COC(=O)c1nnn(-c2ccc(C)c(C)c2)c1C(=O)OC` stands 82.4% (active); under `CC1CCC(C(C)C)C(OC(=O)Cn2c(-c3ccccc3)[n+](C)c3ccccc32)C1` (stereo not given), 36.3%; under `Cc1ccc(OCc2cc(C(=O)N(C)Cc3csc(-c4ccccc4)n3)no2)cn1`, 73% (active).
In the case of `O=C(NCC(c1ccco1)N1CCc2ccccc21)C(=O)Nc1ccccc1[N+](=O)[O-]` (stereo not given), the inhibition is 5.43%.
